KB-V1 cytotox: kills drug-selected multidrug resistant KB-V1 cells; Potency, µM (top dose mostly 46.1 µM), most hits filed as cytotoxic; AID 1347076; actives 3.4% (n = 400,000); KB-V1 MDR cells viability, CellTiter-Glo, 72 h; further: on the % scale 0 is the no-effect control and ±100 the full control effect; nearly all actives have a fitted effect of over 60% in size
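Luminescent ATP read-out (CellTiter-Glo, 10 min) measures survival of drug-selected KB-V1 MDR cells after 72 h, 37 degrees C compound exposure. Medium: phenol-red-free DMEM, 10% FBS. Values from fitted concentration-response curves.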
ALOX12 inh: blocks human arachidonate 12S-lipoxygenase | P18054 | purified 12hLO, xylenol orange hydroperoxide absorbance | Potency, µM (doses to about 108 µM), inactives show at the top dose activity change, negative = inhibition, most hits filed as inhibitors | actives 1.1% (n = 580,000) | AID 1671190; further: on the % scale 0 is the no-effect control and ±100 the full control effect
Target sequence (P18054 whole entry, looked up): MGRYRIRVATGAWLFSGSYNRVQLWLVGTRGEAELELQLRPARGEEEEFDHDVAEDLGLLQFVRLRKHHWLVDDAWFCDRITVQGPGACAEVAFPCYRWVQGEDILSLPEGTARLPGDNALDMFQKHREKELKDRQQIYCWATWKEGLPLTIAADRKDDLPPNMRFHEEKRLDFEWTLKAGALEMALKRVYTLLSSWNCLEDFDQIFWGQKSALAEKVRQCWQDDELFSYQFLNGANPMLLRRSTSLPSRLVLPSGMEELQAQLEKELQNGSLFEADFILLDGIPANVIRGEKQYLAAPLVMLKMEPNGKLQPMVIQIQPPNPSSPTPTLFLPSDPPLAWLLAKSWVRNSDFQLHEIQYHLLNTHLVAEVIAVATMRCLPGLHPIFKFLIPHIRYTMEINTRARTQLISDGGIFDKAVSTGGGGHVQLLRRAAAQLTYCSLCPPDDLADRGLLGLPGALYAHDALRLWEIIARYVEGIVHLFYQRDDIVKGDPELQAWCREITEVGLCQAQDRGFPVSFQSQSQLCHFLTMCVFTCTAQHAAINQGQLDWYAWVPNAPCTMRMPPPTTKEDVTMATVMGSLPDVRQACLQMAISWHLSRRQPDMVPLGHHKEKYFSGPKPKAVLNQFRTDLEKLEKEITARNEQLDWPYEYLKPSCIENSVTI
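Purified human 12hLO (150 nM final) in 25 mM Hepes, 0.01% Triton X-100, pH 7.0 was preincubated 15 min at room temperature with compound. Then 40 uM arachidonic acid was added, 30 min. Hydroperoxide was read by Fe-XO absorbance ratio 573/405 nm.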
KB-3-1 cytotox: kills parental KB-3-1 adenocarcinoma cells; KB-3-1 viability, CellTiter-Glo ATP luminescence, 72 h; Potency, µM (highest dose often 46.1 µM), most hits filed as cytotoxic; actives 1.4% (n = 400,000); AID 1347075; further: on the % scale 0 is the no-effect control and ±100 the full control effect; nearly all actives have a fitted effect of over 60% in size
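Cytotoxicity measured as CellTiter-Glo luminescence after 72 h at 37 C. Compound titrations were pinned onto drug-naive KB-3-1 parental adenocarcinoma cells grown in DMEM with 10% FBS, and normalized data fitted to concentration-response curves.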
SW480 rerep: induces DNA re-replication in SW480 colon adenocarcinoma cells; AID 624297; Potency, µM (doses to about 46.1 µM), inactives show at the highest dose re-replication activation, most hits filed as activators; SW480 DNA re-replication, Hoechst DNA content imaging, 48 h; actives 1.8% (n = 340,000); further: % of control where 0% means no effect; nearly all actives have a fitted effect of over 55% in size
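First, 250 cells per well were seeded. Next, compound or vehicle (23 nL) was pinned in, plates sat 48 hr at 37 C. Finally Hoechst was added for 40 min before fluorescence scanning.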
MCF10A rerep: inducers of DNA re-replication in MCF 10A breast cells; actives 2.9% (n = 350,000); MCF 10A DNA re-replication, Hoechst nuclear intensity, 48 h; AID 624296; Potency, µM (top dose mostly 46.1 µM), without a hit: at the highest dose activity, positive = re-replication, usual class: activators; further: % of control where 0% means no effect; nearly all actives have a fitted effect of over 50% in size
PINK1 modulator: PINK1 expression modulation. PINK1 immunofluorescence, high-content cytometry, 24 h. AID 624263. Potency, µM (top dose mostly 76.6 µM), without a hit: at the top dose activation (PINK1 increase), actives largely listed as activators. actives 0.2% (n = 410,000); active means well fitted activation curve with a large enough effect; inconclusive means small, poorly fitted or top-dose-only effect; cell line not stated here; further: % of control where 0% means no effect; nearly all actives have a fitted effect of over 65% in size
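Compound titrations (5 concentrations, 24 h) on a stable cell line; DMSO and CCCP controls. Endpoint: fixed-cell PINK1 immunofluorescence with mitochondrial, cell and nuclear markers, scanned by microplate cytometer.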
* hit, by the source's call; i = inactive; u = inconclusive; x = no result shown; ! = a repeat was not active; [ ] = remark or other dose. Hits are enriched below; roughly 5.8% of the tested compounds scored in any of these assays. Unless noted, the call rests on the fitted dose curve; in most records, active means well fitted curve in the direction sought with a large enough effect; inconclusive means small, poorly fitted or top-dose-only effect, or another doubt; inactive means no such curve, though single readings can be large; an effect the other way counts as inactive or inconclusive. Potency means the concentration at half of the fitted maximal effect.

SMILES	KB-V1 cytotox	ALOX12 inh	KB-3-1 cytotox	SW480 rerep	MCF10A rerep	PINK1 modulator
CS(=O)(=O)N1CCCC(C(=O)N2CCc3ccccc3C2)C1 (centres undefined)	i	9.3%	i	10.3µM*	2.91µM*	5.2%[38.3 µM]
COc1ccc(F)cc1C(=O)C(=O)O	x	8.91µM*	x	x	x	x
O=C(CSc1nc2cc3ccccc3cc2[nH]1)Nc1ccc(F)cc1	16.4µM*!	-28.4%	i	0.1%	0.6%	2.8%
CC(=O)Nc1ccc(NC(=O)c2cc([N+](=O)[O-])cc([N+](=O)[O-])c2)cc1	i	0.0%	i	0.4%	-11.2%	-0.6%
COc1ccc(/C=C/C(=O)Nc2ccc(C)c(S(=O)(=O)N3CCOCC3)c2)cc1	4.11µM*	-8.2%	i	-32.1%	5.7%	-0.8%
Cn1c(=O)[nH]c(=O)c2c1nc(SCC(=O)Nc1ccccc1)n2Cc1ccccc1Cl	x	-26.3%	x	x	x	x
Cc1ccc(C(=O)NCc2ccc(N3CCN(C(=O)OC(C)(C)C)CC3)cc2)cc1	3.66µM*	-8.2%	i	-9.6%	6.9%	11.3%
O=S(=O)(c1ccc(F)cc1)c1nc(-c2ccccc2F)oc1N1CCCCC1	3.66µM*	-26.8%	i	10.3%	15.9%	-6.3%[38.3 µM]
O=C1ON=C(c2ccccc2)/C1=C/c1ccc(O)c(O)c1	i	u	i	-5.1%	23.7%	6.6%
Cc1ccc(S(=O)(=O)N2CCN(c3ncnc4c3nnn4-c3ccccc3)CC2)c(C)c1	x	-1.5%	x	x	x	x
O=C(Cn1c(COc2ccccc2)nc2ccccc21)Nc1cc(Cl)ccc1Cl	23.1µM*	-26.9%	u	8.7%	-0.1%	11.3%
COc1ccccc1COCC(O)CN1CCN(S(=O)(=O)c2cccc(F)c2)CC1 (centres undefined)	i	u	i	28.6%	6.4%	1.1%
CSc1nc(N)c2c(n1)NC1=C(C(=O)CC(C)(C)C1)C2c1ccccc1 (centres undefined)	x	0.4%	x	x	x	x
CC(=NNC(=S)N1CCCCC1)c1ccccn1	u	44.7µM*	u	x	x	0.7%
Cc1ccc(NC(=O)N2CCN(S(C)(=O)=O)CC2)c(C)c1	x	3.2%	x	x	x	x
CCCc1c(-c2cccc(F)c2)ncn1CCc1ccccc1OC	18.4µM*	-20.6%	u	x	x	27.3%
CC(Oc1ccc(Cl)cc1Cl)c1nc(-c2ccc(NC(=O)c3ccco3)cc2)no1 (centres undefined)	5.8µM*	0.0%	i	-1.8%	24.9%	3.7%
O=C(CN(C1CCCCC1)S(=O)(=O)c1ccccc1)NCC1CCCO1 (centres undefined)	u	6.3%	i	-1.0%	-2.7%	0.3%
O=C(Nc1ccc(-c2noc(-c3ccc(F)cc3)n2)cc1)c1ccc(Br)o1	x	-21.9%	x	x	x	x
COc1cc2c(cc1OC)C(c1ccc(Br)cc1)CC(=O)N2 (centres undefined)	i	u	i	u	0.651µM*	4.1%
CCC(C)NC(=O)CCNC(=O)NCc1ccccc1 (centres undefined)	x	6.7%	x	x	x	x
COc1ccc(C(=O)/C=C(\N)C(F)(F)F)c(O)c1	i	39.8µM*	i	-3.0%	-2.8%	u
O=C(c1ccccc1)N1CCCC(C(=O)N2CCCCCC2)C1 (centres undefined)	20.6µM*	0.0%	i	-10.1%	0.0%	0.9%
CCc1ccc(NC(=O)NC(C(=O)N2CCc3ccccc32)c2ccccc2)cc1 (centres undefined)	x	4.9%	x	x	x	x
CCc1nnc(N/N=C/c2c(C)[nH]c3ccccc23)n1N	i	31.6µM*	i	-2.1%	11.0%	1.0%
SMILES	KB-V1 cytotox	ALOX12 inh	KB-3-1 cytotox	SW480 rerep	MCF10A rerep	PINK1 modulator
Cc1ccc(NS(=O)(=O)c2ccc(Br)cc2)nc1	i	-7.8%	i	13.2%	14.4%	-4.4%
COC(=O)[C@@]1(Cc2ccc(F)cc2)[C@H]2c3cc(C(=O)N4CCCC4)n(CCCNc4ncc(C(F)(F)F)cc4Cl)c3C[C@H]2CN1C(=O)c1ccccc1	i	x	i	u	5.8µM*	1.8%
Cc1ccc(CNC(=O)C2CCN(c3nc4c(C)cc(C)cc4s3)CC2)cc1	x	-3.7%	x	x	x	x
CCOc1ccc(NC(=O)CSc2ncc(-c3ccc(F)cc3)n2Cc2ccco2)cc1	i	28.2%	i	u	u	19.3%
O=C(COc1ccccc1C(=O)NCC1CCCO1)Nc1ccc(Cl)cc1Cl (centres undefined)	u	-15.4%	i	2.5%	2.7%	0.9%
CC(C)C(NC(=O)c1c(F)cccc1F)C(=O)NCc1cnn(-c2ccccc2)c1 (centres undefined)	x	-40.7%	x	x	x	x
CC(=NNC(=O)COc1cccc(C)c1)c1cccnc1	16.4µM*	9.7%	i	-4.4%	3.8%	-0.4%
CCCc1c(-c2ccc(F)cc2)ncn1Cc1ccccc1OC	u	-74.6%	u	x	x	u
Cc1ccc(C)c(-n2cc(CNCCCn3cccn3)c(-c3ccccc3)n2)c1	i	0.0%	i	16.4µM*	u	3.2%
Cc1[nH]n(-c2ccccc2)c(=O)c1C(=O)c1ccc(Cl)cc1	10.3µM*	u	u	2.7%	21.4%	1.1%
CC(=O)C1=C(O)CCC1=NCCc1ccccc1	i	18.8%	i	u	20.6µM*	x
Fc1cccc(Cl)c1C1NC(=S)NC2=C1CCc1ccccc12 (centres undefined)	x	39.8µM*	x	x	x	x
COc1ccc(/C=C/C(=O)c2oc3ccc(F)cc3c2C)cc1	i	x	i	-3.5%	9.4%	20.4%
CC(=O)Nc1ccc(S(=O)(=O)NCC2CCC(C(=O)NCCC3=CCCCC3)CC2)cc1 (centres undefined)	i	-5.3%[57.4 µM]	i	-1.5%	15.5%	2.9%[38.3 µM]
COC(=O)c1c(NC(=O)CSc2nc3ccc(C)cc3[nH]2)sc2c1CCC2	x	-1.7%	x	x	x	x
Clc1ccccc1Cn1nnc2c(N3CCOCC3)nc(C3CC3)nc21	3.66µM*	0.0%	i	-6.9%	-3.5%	u
O=c1[nH]c(CSc2nc3ccccc3o2)nc2ccccc12	x	-25.2%	x	x	x	x
O=C(C1=C(Nc2ccc(N3CCCC3)c(Cl)c2)c2ccccc2S1(=O)=O)N1CCOCC1	x	0.2%	x	x	x	x
Cc1oc(-c2ccc(Cl)cc2)cc1C(=O)/C(C#N)=C/Nc1ccccc1	i	0.0%	i	1.9%	13µM*	5.0%
CCOC(=O)C#CC(CCc1ccccc1)OS(N)(=O)=O (centres undefined)	i	-18.7%	i	-2.4%	5.17µM*	1.9%
CC(C)CCN1CC(O)=C(c2nc3ccccc3[nH]2)C1=N	10.3µM*	1.9%	i	16.8%	22.5%	-1.7%[38.3 µM]
CCc1nc2c(c(-c3ccc(Cl)cc3)n1)CN(Cc1ccc(F)cc1)CC2	x	3.0%	x	x	x	x
C=CCOc1ccc(NC(=O)C(C)Oc2ccccc2)cc1 (centres undefined)	x	-1.0%	x	x	x	x
